# Inconclusive results are not listed. Entries that show only a call come without a potency. Calls of active or inactive are those of the source. The call rests on the fitted dose curve; in most records, active means well fitted inhibition curve with a large enough effect; inconclusive means small, poorly fitted or top-dose-only effect; inactive means no such curve, though single readings can be large or run the other way.
# Experiments:
# [1] = test system: Zika virus NS2B-NS3 protease (unlinked complex); assay: Primary screen GU Rhodamine qHTS for Zika virus inhibitors: Unlinked NS2B-NS3 protease assay (AID 1347159); further: nearly all actives have a fitted effect of over 60% in size
# How it was run: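 Percent inhibition came from the 15-min rise in Rhodamine110 fluorescence (1.5 microM substrate, ~15% conversion), normalized to no-inhibitor and no-enzyme wells and Hill-fitted. Unlinked protease, 25 nM, pH 8.0 Tris buffer; compounds up to 114 microM, 15-min preincubation.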
# [2] = test system: Zika virus NS2B-NS3 protease (linked construct); assay: Primary screen NINDS Rhodamine qHTS for Zika virus inhibitors (AID 1347160); further: nearly all actives have a fitted effect of over 55% in size
# How it was run: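 Rhodamine110-peptide cleavage (1.5 µM substrate) by 25 nM linked NS2B-NS3 enzyme at pH 8.0 (Tris, Tween 20), after 15 min RT preincubation with compounds; 15-min fluorescence change normalized to controls and Hill-fitted.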
Structure (SMILES),Potency [1],Potency [2]
CCCc1cc2c(N3CCN(C4=NCC(C)(C)S4)CC3)ncnc2s1,inactive,inactive
CCCN1CCC=C(c2cc(-c3ccc(C)cc3)no2)C1,inactive,inactive
O=C(Nc1ccccc1Cl)c1cnc2ccc(C3CCNCC3)cn12,inactive,inactive
CNc1nc(NCc2ccc(NS(C)(=O)=O)cc2Cl)cc(-c2ccccn2)n1,inactive,inactive
Cc1cc(-c2cc(OC(=O)c3ccccc3)ccc2Cl)cc2nnc(Nc3ccc(OCCN4CCCC4)cc3)nc12,inactive,inactive
COC1CC(=O)C23C(=O)NC(Cc4c[nH]c5ccccc45)C2C(C)C2(C)OC2C3/C=C/CC(C)CC1O (stereo unspecified),inactive,inactive
COc1ccc(S(=O)(=O)N2CCC[C@H]2C(=O)Nc2cc(C)cc(C)c2)cc1,inactive,inactive
O=C(c1cc(Cc2n[nH]c(=O)c3ccccc23)ccc1F)N1CCCNCC1,inactive,inactive
CNC(=O)[C@@H](c1ccccc1)N1CCc2cc(OC)c(OC)cc2[C@@H]1CCc1ccc(C(F)(F)F)cc1,inactive,inactive
CCCOc1ccc(S(=O)(=O)N2CCN(CCO)CC2)cc1-c1nc2c(CCC)cn(CC)c2c(=O)[nH]1,inactive,inactive
COc1cc2c(cc1NS(=O)(=O)c1ccc(Br)cc1C)n(C)c(=O)n2C,inactive,inactive
CCN1C(C)(C)CC(Oc2ccc(C(=O)Nc3ccc(NC(=O)Nc4cc(C(C)(C)C)on4)cc3)nc2)CC1(C)C,inactive,inactive
CCc1c[nH]c2ncnc(N3CC[C@](N)(CNC(=O)c4ccc(F)cc4F)C3)c12,inactive,inactive
